Experimental findings from PubChem BioAssay are described below.

Activity calls are given as the source filed them.

Assay [1] deals with Plasmodium falciparum Sir2 (PF13_0152, Sir2A). The experiment in a line: pfSir2 binders on small-molecule microarrays, primary screen, biochemical, small-molecule microarray, 635 nm fluorescence (AID 1098).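 Also: score merges spot fluorescence intensity with its signal-to-noise ratio.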 The note with it: small-molecule microarray binding, fluorescence 635 nm; higher = more signal.
Assay [2] in a line: small-molecule microarray binders of probe aDKK1, primary screen, biochemical, biotinylated probe, 635/667 nm fluorescence (AID 1099).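 Also: score merges 667nm spot fluorescence with signal to noise across triplicate slides.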 The note with it: higher = more signal.
Assay [3] in a line: small-molecule microarray binders of probe aCHRDL2, primary screen, biochemical, biotinylated probe, 635/667 nm fluorescence (AID 1100). The note with it: higher = more signal.
Assay [4] can be described thus: splicing luciferase reporter signal modulators, primary screen, spliceosome inhibition project, cell-based, HEK293, splice +/- reporter (AID 1101).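 Also: HEK293 cells carrying a splicing-competent luciferase reporter gene; test concentration not given here.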 The note with it: luminescence, 24 h, higher = more signal, called active from +8 up or from −8 down.
Assay [5] addresses Fibroblast growth factor 10 (Homo sapiens) (UniProt O15520). The assay can be described thus: FGF10 binders on small-molecule microarrays, primary screen, biochemical, small-molecule microarray, 635 nm fluorescence (AID 1102). The note with it: FGF10 binding, fluorescence 635 nm, higher = more signal.
In assay [6] the test system is glycogen synthase kinase-3 (GSK3A per assay name; protocol says GSK3B). The assay can be described thus: GSK3 binders on small-molecule microarrays, primary screen, biochemical, small-molecule microarray, 635 nm fluorescence, GSK3A (AID 1103). Also: the record names both GSK3A and GSK3B. The note with it: small-molecule microarray binding, fluorescence 635 nm; higher = more signal.
For assay [7], the target named is Epidermal growth factor receptor (Homo sapiens) (UniProt P00533). The experiment in a line: EGFR binders on small-molecule microarrays, primary screen, biochemical, small-molecule microarray, 635 nm fluorescence (AID 1104).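 Also: score merges 667 nm emission intensity with spot signal to noise over triplicate slides.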 The note with it: EGFR binding, higher = more signal.
For assay [8], the target named is Follistatin-related protein 3 (Homo sapiens) (UniProt O95633). The assay can be described thus: FSTL3 binders on small-molecule microarrays, primary screen, biochemical, small-molecule microarray, 635 nm fluorescence (AID 1105).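 Also: score merges emission near 667 nm and signal to noise per printed spot across three slides.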 The note with it: FSTL3 binding, higher = more signal.
Assay [9] addresses Dickkopf-related protein 1 (Homo sapiens) (UniProt O94907). The experiment in a line: DKK1 binders on small-molecule microarrays, primary screen, biochemical, small-molecule microarray, 635 nm fluorescence scan (AID 1106).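 Also: score merges emission near 667 nm with signal to noise over three replicate slides.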 The note with it: DKK1 binding, higher = more signal.
For assay [10], the system named is Inhibin beta A chain (activin A). The assay can be described thus: INHBA (activin A) binders on microarrays, primary screen, biochemical, small-molecule microarray, 635 nm fluorescence scan (AID 1107).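 Also: mouse activin A protein probed at 4.33 µg/mL on printed slides; score merges bound-protein fluorescence near 667 nm with spot signal-to-noise.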 The note with it: small-molecule microarray binding, higher = more signal.
The test system of assay [11] is Human papillomavirus type 1a protein E7 (residues 44-93). The assay can be described thus: HPV1a E7 fragment binders on microarrays, primary screen, biochemical, small-molecule microarray, residues 44-93, 635 nm fluorescence (AID 1108).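 Also: E7 fragment applied at 1 µg/mL in TBST for 1 h at 4 C; score combines spot fluorescence with its signal to noise ratio.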 The note with it: small-molecule microarray binding, fluorescence 635 nm; higher = more signal.
Assay [12] in a line: modulators of HCV replicon luciferase signal, primary screen, HCV replication inhibitor project, Huh7 cells, luciferase reporter (AID 1109).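 Also: huh7 hepatoma cells harbouring a luciferase neomycin HCV replicon reporter; luciferase luminescence as measure of HCV replicon replication; test concentration not given here.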 The note with it: 48 h, higher = more signal.
The target of assay [13] is Left-right determination factor 2 (Homo sapiens) (UniProt O00292). The assay can be described thus: LEFTY2 binders on small-molecule microarrays, primary screen, biochemical, small-molecule microarray, 635 nm fluorescence scan (AID 1110). The note with it: LEFTY2 binding, higher = more signal.
Assay [14] deals with Calmodulin-1 (Homo sapiens) (UniProt P0DP23). The experiment in a line: CALM1 binders on microarrays, EGTA buffer, profiling panel, biochemical, small-molecule microarray, Cy5-labelled CALM1 (AID 1111).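 Also: labelled calmodulin applied in Tris saline Tween buffer holding calcium plus EGTA and DTT.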 The note with it: Cy5-CALM1 binding fluorescence, higher = more signal.
Assay [15] shares this target. The experiment in a line: calcium-bound CALM1 binders on microarrays, profiling panel, artefact control for SMM control-protein annotation, biochemical, small-molecule microarray, Cy5-labelled CALM1, plus calcium (AID 1112).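 Also: score merges spot fluorescence with signal to noise from triplicate slides.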 The note with it: Cy5-CALM1 binding fluorescence, higher = more signal.
The nature of assay [16]: small-molecule microarray binders of probe aWnt5a, primary screen, biochemical, biotinylated probe, 635/667 nm fluorescence (AID 1113).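 Also: score merges 667 nm fluorescence intensity with signal-to-noise per printed feature.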 The note with it: higher = more signal.
Assay [17] is described as follows: small-molecule microarray binders of probe aShh, primary screen, biochemical, biotinylated probe, 635/667 nm fluorescence (AID 1114).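 Also: probe is biotin-labelled aShh protein from a stem cell growth factor screen; measures binding of labelled protein to compounds printed on the slide; score merges feature fluorescence at 667 nm with signal-to-noise.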 The note with it: higher = more signal.
Assay [18] can be described thus: small-molecule microarray binders of probe aNog, primary screen, biochemical, biotinylated probe, 635/667 nm fluorescence (AID 1115).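 Also: probe is biotinylated aNog protein used at 0.15 µg/mL for 1 h at 4 C; z-score combines 667 nm fluorescence of each spot with its signal to noise.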 The note with it: higher = more signal.
Assay [19] concerns the target Torsin-1A-interacting protein 1 (Homo sapiens) (UniProt Q5JTV8). The assay can be described thus: LAP1 binders from COS7 cell lysate, primary screen, small-molecule microarray, 635/667 nm fluorescence (AID 1116). The note with it: COS7-hLAP1 lysate binding, 635 nm fluorescence, higher = more signal.
The target in assay [20] is Alpha-bungarotoxin (Bungarus multicinctus) (UniProt P60615). The assay can be described thus: alpha-bungarotoxin binders on microarray, profiling panel, artefact control for SMM control protein annotation, biochemical, small-molecule microarray, Alexa647 label, 635/667 nm fluorescence (AID 1117). The note with it: alpha-BTX-A647 binding fluorescence, higher = more signal.
Chain of Alpha-bungarotoxin (Bungarus multicinctus) (P60615 whole entry, looked up): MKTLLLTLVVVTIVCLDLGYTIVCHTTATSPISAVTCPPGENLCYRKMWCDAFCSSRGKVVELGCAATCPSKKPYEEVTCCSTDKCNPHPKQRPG

Chain of Left-right determination factor 2 (Homo sapiens) (O00292 whole entry, looked up): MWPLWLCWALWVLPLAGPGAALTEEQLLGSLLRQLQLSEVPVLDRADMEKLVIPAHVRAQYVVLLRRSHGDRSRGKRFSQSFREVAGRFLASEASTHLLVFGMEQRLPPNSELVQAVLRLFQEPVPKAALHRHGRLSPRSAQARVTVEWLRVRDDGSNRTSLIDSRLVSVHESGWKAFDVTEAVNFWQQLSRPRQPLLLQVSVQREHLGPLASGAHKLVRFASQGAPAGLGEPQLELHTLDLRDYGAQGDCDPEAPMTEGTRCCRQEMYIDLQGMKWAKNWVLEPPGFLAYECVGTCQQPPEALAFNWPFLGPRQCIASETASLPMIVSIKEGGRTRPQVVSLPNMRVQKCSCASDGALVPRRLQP
Chain of Torsin-1A-interacting protein 1 (Homo sapiens) (Q5JTV8 whole entry, looked up): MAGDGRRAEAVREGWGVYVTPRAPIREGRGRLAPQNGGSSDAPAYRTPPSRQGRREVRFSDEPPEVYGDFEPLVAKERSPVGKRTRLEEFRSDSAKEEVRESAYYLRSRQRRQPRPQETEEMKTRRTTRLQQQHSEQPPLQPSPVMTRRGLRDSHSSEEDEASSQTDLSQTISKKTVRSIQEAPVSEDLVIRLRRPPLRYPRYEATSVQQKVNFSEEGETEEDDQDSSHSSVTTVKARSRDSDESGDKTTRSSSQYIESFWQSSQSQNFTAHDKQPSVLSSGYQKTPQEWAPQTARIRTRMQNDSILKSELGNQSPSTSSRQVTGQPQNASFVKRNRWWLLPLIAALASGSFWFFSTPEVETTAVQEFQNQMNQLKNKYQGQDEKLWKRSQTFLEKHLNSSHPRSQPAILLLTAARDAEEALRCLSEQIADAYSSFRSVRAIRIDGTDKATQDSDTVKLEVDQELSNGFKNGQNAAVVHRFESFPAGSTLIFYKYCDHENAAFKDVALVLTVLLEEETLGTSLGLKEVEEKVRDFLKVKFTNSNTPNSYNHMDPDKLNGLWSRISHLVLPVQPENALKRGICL
Chain of Epidermal growth factor receptor (Homo sapiens) (P00533 whole entry, looked up): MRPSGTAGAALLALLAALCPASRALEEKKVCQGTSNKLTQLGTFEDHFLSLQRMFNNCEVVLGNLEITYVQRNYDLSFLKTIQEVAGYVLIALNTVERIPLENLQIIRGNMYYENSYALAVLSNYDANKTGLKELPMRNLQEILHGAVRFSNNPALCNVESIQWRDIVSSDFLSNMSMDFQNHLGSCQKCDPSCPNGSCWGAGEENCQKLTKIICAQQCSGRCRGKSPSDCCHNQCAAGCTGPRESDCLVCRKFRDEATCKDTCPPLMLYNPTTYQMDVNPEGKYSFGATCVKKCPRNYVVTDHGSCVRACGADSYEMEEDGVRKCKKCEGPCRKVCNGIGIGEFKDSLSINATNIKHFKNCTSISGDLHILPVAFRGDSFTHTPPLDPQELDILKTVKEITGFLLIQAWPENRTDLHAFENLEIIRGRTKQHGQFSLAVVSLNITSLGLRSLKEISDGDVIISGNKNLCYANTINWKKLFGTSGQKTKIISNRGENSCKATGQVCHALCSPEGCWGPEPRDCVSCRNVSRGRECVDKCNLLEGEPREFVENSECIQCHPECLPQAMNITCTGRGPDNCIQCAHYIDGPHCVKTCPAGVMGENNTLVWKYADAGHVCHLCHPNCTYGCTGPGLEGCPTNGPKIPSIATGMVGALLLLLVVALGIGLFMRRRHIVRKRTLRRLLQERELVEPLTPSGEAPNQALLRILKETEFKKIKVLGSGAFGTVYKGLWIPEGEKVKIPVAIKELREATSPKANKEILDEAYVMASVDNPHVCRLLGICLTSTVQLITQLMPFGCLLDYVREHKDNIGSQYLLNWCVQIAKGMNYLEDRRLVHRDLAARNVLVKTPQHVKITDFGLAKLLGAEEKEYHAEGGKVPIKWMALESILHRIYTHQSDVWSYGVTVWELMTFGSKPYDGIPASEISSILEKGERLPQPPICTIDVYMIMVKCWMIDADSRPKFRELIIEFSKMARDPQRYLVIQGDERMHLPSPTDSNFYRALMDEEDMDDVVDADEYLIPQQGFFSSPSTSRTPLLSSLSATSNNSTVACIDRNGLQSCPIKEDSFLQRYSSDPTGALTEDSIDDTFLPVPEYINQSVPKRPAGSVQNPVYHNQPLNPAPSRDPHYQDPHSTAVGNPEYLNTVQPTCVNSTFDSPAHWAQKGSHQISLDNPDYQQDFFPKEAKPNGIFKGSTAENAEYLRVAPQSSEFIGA
Chain of Dickkopf-related protein 1 (Homo sapiens) (O94907 whole entry, looked up): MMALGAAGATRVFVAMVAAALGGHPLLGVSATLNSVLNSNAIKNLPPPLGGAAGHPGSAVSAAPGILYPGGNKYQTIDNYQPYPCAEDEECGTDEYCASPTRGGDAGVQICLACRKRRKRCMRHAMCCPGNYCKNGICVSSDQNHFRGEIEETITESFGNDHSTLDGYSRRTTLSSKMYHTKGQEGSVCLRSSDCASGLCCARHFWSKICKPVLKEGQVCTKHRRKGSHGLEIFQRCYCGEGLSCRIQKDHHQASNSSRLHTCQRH
Chain of Follistatin-related protein 3 (Homo sapiens) (O95633 whole entry, looked up): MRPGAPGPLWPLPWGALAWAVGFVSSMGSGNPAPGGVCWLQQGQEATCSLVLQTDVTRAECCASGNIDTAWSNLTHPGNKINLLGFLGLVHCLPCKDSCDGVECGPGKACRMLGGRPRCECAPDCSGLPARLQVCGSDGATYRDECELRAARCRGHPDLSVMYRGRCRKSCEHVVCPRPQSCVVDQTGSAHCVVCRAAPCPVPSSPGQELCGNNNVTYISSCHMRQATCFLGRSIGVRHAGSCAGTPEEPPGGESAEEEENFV
Chain of Fibroblast growth factor 10 (Homo sapiens) (O15520 whole entry, looked up): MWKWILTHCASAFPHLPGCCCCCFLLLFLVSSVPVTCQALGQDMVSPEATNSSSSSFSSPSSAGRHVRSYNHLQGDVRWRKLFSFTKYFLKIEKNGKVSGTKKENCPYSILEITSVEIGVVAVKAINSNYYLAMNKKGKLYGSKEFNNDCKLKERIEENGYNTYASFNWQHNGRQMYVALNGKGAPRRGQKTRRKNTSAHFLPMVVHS

As for `C[C@@H]1CC[C@H]2C(=O)N3[C@@H](CC[C@@H](C)[C@@H]3c3ccc(Br)cc3)C(=O)N2[C@H]1c1ccc(Br)cc1`, the composite z-score was 0.223 in [1]; -0.339 in [2]; -0.355 in [3]; 0.592 in [5]; -0.0161 in assay [6]; 0.278 in [7]. In addition, the composite z-score was 0.384 in [8]; 0.605 in assay [9]; 0.22 in assay [10]; -0.0146 in assay [11]; 0.31 in assay [13]; -0.209 in assay [14]. In addition, the composite z-score was -0.188 in assay [15]; -0.105 in assay [16]; -0.138 in assay [17]; -0.113 in [18]; 0.08 in assay [19]; 0.371 in assay [20]. In addition, the z-score in assay [4] was -0.628 (inactive); in assay [12], -1.82.

In the case of `CCOC(=O)[C@H](CC(C)C)NC(=O)CCC1CC(OC(=O)NCCc2ccc(F)cc2)CC2(CCCC(COC(=O)NCCOC)O2)O1` (stereo not given in full), the composite z-score is 0.745 in assay [1]; 0.0045 in assay [2]; -0.411 in assay [3]; 1.15 in assay [5]; 0.953 in assay [6]; 0.633 in [7]. In addition, the composite z-score in assay [8] is 1.36; in assay [9], 0.96; in [10], -0.0586; in assay [11] it was 1.34; in assay [13], 1.12; in [14], 0.217. Besides, the composite z-score is -0.119 in [15]; -0.176 in assay [16]; -0.0769 in assay [17]; -0.438 in assay [18]; 0.461 in assay [19]; 0.411 in assay [20]. Also, the figures for the z-score in assay [4] and in [12] were -0.0891 (inactive) and -0.694, respectively.

As for `CO[C@@H]1[C@H](O)CO[C@H]1C=Cc1ccccc1`, the composite z-score in assay [1] is 1.55; in assay [2], -0.261; in assay [3], -0.41; in [5], 0.961; in [6], -0.135; in assay [7] it was 0.0571. In addition, the composite z-score was 0.211 in assay [8]; 0.365 in [9]; 0.512 in assay [10]; 0.258 in [11]; 0.509 in [13]; -0.0028 in [14]. Besides, the composite z-score in [15] is -0.144; in assay [16], 0.0078; in [17], -0.16; in assay [18] it was -0.0563; in assay [19], 0.0195; in assay [20], 0.241. Further, the z-score in assay [4] is -0.0979 (inactive); in assay [12], -0.696.

As for `COC(=O)[C@@H]1CC[C@H](C)[C@@H](c2ccc(Br)cc2)N1C(=O)C(F)(F)F`, the composite z-score in assay [1] was -0.324; in assay [2] it was -0.215; in [3], -0.174; in assay [5] it was -0.329; in [6], -0.657; in assay [7], 0.0496. The composite z-score in [8] was -0.324; in [9] it was -0.144; in [10] it was 0.237; in [11], -1.1; in [13], 0.179; in assay [14] it was -0.257. The composite z-score in [15] is 0.137; in assay [16], -0.226; in [17], -0.476; in [18], -0.127; in assay [19], -0.287; in assay [20], 0.263. In addition, the z-score was -0.0429 (inactive) in assay [4] and -0.317 in assay [12].

For the compound `CC(C)(C)N1C(=O)[C@H]2[C@H]3[C@H](O)[C@H](O)CC(=NNC(=O)OCc4ccccc4)[C@@H]3CC[C@H]2C1=O`, the composite z-score was -0.106 in assay [1]; -0.348 in assay [2]; -0.518 in assay [3]; 0.487 in assay [5]; 0.554 in [6]; 0.251 in assay [7]. The composite z-score in [8] is 0.376; in assay [9], 0.455; in assay [10], -0.337; in assay [11], 0.594; in assay [13] it was 0.432; in assay [14] it was -0.213. Moreover, the composite z-score in assay [15] was -0.412; in [16], -0.0721; in assay [17], -0.399; in assay [18], -0.137; in assay [19], 0.505; in [20], 0.162. Further, the z-score was 0.305 (inactive) in [4] and 0.508 in [12].
